# Publication PMC10726135, “HNF4α isoforms regulate the circadian balance between carbohydrate and lipid metabolism in the liver”
# Over roughly 18,000 sequences, “log2 normalized intensity” has its median near 0.39; the highest 2% begin near 6.6. The full list was thinned out, with the highest values kept by preference.
# Biological target: T1, HNF4alpha2 (COS-7 nuclear extract) (Homo sapiens, UniProt P41235 1-474)
# T1 sequence: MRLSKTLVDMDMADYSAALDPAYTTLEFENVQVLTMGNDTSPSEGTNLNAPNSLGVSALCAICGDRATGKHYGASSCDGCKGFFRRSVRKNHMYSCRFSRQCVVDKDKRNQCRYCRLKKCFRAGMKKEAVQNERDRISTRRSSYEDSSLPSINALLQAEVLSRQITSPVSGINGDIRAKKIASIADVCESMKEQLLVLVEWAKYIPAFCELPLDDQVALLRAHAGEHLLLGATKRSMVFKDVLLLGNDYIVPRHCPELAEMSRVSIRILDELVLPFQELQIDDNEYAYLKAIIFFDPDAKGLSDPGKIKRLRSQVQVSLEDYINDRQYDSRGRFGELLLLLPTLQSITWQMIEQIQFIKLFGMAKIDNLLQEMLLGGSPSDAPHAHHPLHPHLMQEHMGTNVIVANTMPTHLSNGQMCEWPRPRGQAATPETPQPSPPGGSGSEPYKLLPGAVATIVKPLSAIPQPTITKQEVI
# Experiment: protein-binding microarray; COS-7 nuclear extract on double-stranded Agilent 4x180k PBM; binding buffer, salt, pH and temperature not given in the material; high values mean tight binding
# Settings: chain copies: 2; label: 3' end of strand 1 on the slide; dsDNA, one strand shown
# Procedure, shortened: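 A custom Agilent SurePrint G3 4x180k array, spotted in quadruplicate with ~44,000 test sequences as ~60-nt oligonucleotides made double-stranded, was incubated with nuclear extracts. The extracts came from COS-7 cells transiently transfected by CaPO4 with a human HNF4α isoform expression vector. Bound HNF4α was imaged on an Agilent G2565CA scanner at 2-µm resolution, and the binding signal was taken as Agilent software's background-corrected, normalized gProcessedSignal.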
row,Sequence,binding signal [log2 normalized intensity]
1,TGGTATGCTAGAGTACTTGGACTTTAACCTGCCTAGGGAGATTAGAGTATCGGTCGA,9.48
2,GTCAAACCTTTGACCCTTTATAATCCCCTAGCCTAGGGAGATTAGAGTATCGGTCGA,4.25
3,AGGGTCTTTGCAACTGTGTGTGGCCTGCACGCCTAGGGAGATTAGAGTATCGGTCGA,1.38
4,TGCCCTTGACTTTTTGTGGGGGCAGATGTTGCCTAGGGAGATTAGAGTATCGGTCGA,1.86
5,GCCTTATTATCTGCTTTTATGACCTTTGACGCCTAGGGAGATTAGAGTATCGGTCGA,7.34
6,CACACACACACACATTGCAGTATGCCCCCCGCCTAGGGAGATTAGAGTATCGGTCGA,5.1
7,GTGCCCTCATAAGAGACTTTGCCCTTTTTTGCCTAGGGAGATTAGAGTATCGGTCGA,5.63
8,GTTATCTAATGGAGAGGATGGGGACAAAGGGCCTAGGGAGATTAGAGTATCGGTCGA,1.47
9,AAGCACATACTTCTTCCTGTTTGACCTTCGGCCTAGGGAGATTAGAGTATCGGTCGA,5.02
10,CCTTGACACATCTGATTAGAGGCTCAGGTAGCCTAGGGAGATTAGAGTATCGGTCGA,-0.794
11,TCACAATTAAGCCAAACTTGGGTTTATGGCGCCTAGGGAGATTAGAGTATCGGTCGA,0.583
12,AGTCCTGACCTTGGACTCTGCCCTTGGCCTGCCTAGGGAGATTAGAGTATCGGTCGA,5.81
13,CCACAGAATCGCCCCACCCTGCCTGGGTAGGCCTAGGGAGATTAGAGTATCGGTCGA,1.35
14,CTGGGGCCACCCTCCTCTCTGGGTCAAAGGGCCTAGGGAGATTAGAGTATCGGTCGA,4.74
15,CTGACCTCAAGTGACCTTTGACCTCTGGCCGCCTAGGGAGATTAGAGTATCGGTCGA,11
16,CCATGACCTTTGTACTAATGATTTGTAAATGCCTAGGGAGATTAGAGTATCGGTCGA,5.25
17,GCATGGCTCAGTCCAAGTCCAAAGGTCTGAGCCTAGGGAGATTAGAGTATCGGTCGA,5.39
18,GCCCTTTGCCCTTTGCCCAACCCTCTCCCAGCCTAGGGAGATTAGAGTATCGGTCGA,5.55
19,TCTTCCTAGGCAATCCCATGACCTTTGTACGCCTAGGGAGATTAGAGTATCGGTCGA,8.78
20,GATAAGCGTATTTCAACCTTTGATCTATAAGCCTAGGGAGATTAGAGTATCGGTCGA,5.94
21,ACCTTTGCCTTCTTGACATCTCTCTCTGCAGCCTAGGGAGATTAGAGTATCGGTCGA,1.17

row,Sequence,binding signal [log2 normalized intensity]
1,ATGCTAAAGTCTACATTCTAGATGACCCCTGCCTAGGGAGATTAGAGTATCGGTCGA,5.66
2,TTCCTCCCTTGGAATGTGACCTTAGACCCCGCCTAGGGAGATTAGAGTATCGGTCGA,8.18
3,GGCTATACAATTCCAGCAAGGATGGGGGCAGCCTAGGGAGATTAGAGTATCGGTCGA,-0.832
4,AGGTCAAAGTGCAACTACAAGGAGCAGCCTGCCTAGGGAGATTAGAGTATCGGTCGA,3.48
5,GCCACCCATCAGTGGACTTTGACCTTGTTTGCCTAGGGAGATTAGAGTATCGGTCGA,10.6
6,TGGGCACTGTCCTAGGTGCTGAAGATGCAAGCCTAGGGAGATTAGAGTATCGGTCGA,-0.724
7,ACTTTGGACCTTTGTGTGTGTGTGTGTGTGGCCTAGGGAGATTAGAGTATCGGTCGA,3.6
8,GTTGAGGAGTTTGTACTTTATCCTACAAGGGCCTAGGGAGATTAGAGTATCGGTCGA,2.25
9,TACCTGTGCAGATATTTAACCTTTGATCTGGCCTAGGGAGATTAGAGTATCGGTCGA,7.34
10,GATGACATCATCTGTTTGTACGCGTCGAACGCCTAGGGAGATTAGAGTATCGGTCGA,-0.199
11,GAATCTACAGAATTCTCATGGAGGACTTTGGCCTAGGGAGATTAGAGTATCGGTCGA,2.77
12,GTGACCTTTGCTCCAGTTCCCAATAAGTTGGCCTAGGGAGATTAGAGTATCGGTCGA,4.19
13,CCCAGATATCTCTGGTAAACAGCTGACAATGCCTAGGGAGATTAGAGTATCGGTCGA,-0.967
14,ATGATTGACAGGTTATTTCAATTACAAAGCGCCTAGGGAGATTAGAGTATCGGTCGA,1.06
15,GATATTTAACCTTTGATCTGTAAGCTCTCTGCCTAGGGAGATTAGAGTATCGGTCGA,4.61
16,CGAGTCAAGGGTCAATCCTCTCTTTGGAATGCCTAGGGAGATTAGAGTATCGGTCGA,2.31
17,GCCATCTGGTGGACTTTGCTCTGCTCATTTGCCTAGGGAGATTAGAGTATCGGTCGA,6.26
18,AGCACCTGAAGAATTTGGACTTTGCACTAAGCCTAGGGAGATTAGAGTATCGGTCGA,8.43
19,ATCTAGGTGAGGGATGAGGACTTTGATCAGGCCTAGGGAGATTAGAGTATCGGTCGA,6.01
20,GTGGGCAAGTTATCTCGGGGTGGCATGTATGCCTAGGGAGATTAGAGTATCGGTCGA,1.14
21,TTAATAGAAGAAAGCCCTTTTTGGAATGTGGCCTAGGGAGATTAGAGTATCGGTCGA,0.655
